Assay [1] can be described thus: growth loss of phage-infected RecBCD+ E. coli, confirmation, RecBCD inhibitor project, absorbance, E. coli V66, T4 gene 2 phage (AID 651982;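 active = mean inhibition over triplicates exceeding the hit threshold derived in the original primary screen, cut at about 11% in these data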). The note with it: E. coli V66 + T4 2- phage, growth OD; at 11.9 µM; active compounds read high.
A short description of assay [2]: E. coli viability inhibition, counter-screen for RecBCD inhibitor project, absorbance, high throughput (AID 651983; in the data active = inhibition above about 20%;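 also: E. coli strain V66 grown with compound alone and no phage infection; 0% = bacteria with DMSO vehicle only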). As to conditions: absorbance (OD) growth, at 11.9 µM, active compounds read high. Background: The purpose of a counterscreen is to sort out artefacts and off-target activity.
Assay [3] can be described thus: growth loss of phage-infected AddAB-carrying E. coli, confirmation, counter-screen for RecBCD inhibitor project, absorbance, E. coli V3065, T4 phage (AID 651984;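 active = mean inhibition above the solvent-only control wells' mean plus 3 SD, cut at about 22% in these data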;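 also: higher means less bacterial growth from phage killing when AddAB is blocked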). As to conditions: E. coli expressing H. pylori AddAB + T4 phage, OD growth; at 11.9 µM; active compounds read high; gene 2 mutant T4, recBCD-deleted host.
Assay [4] in a line: StAR promoter reporter inhibitors, counter-screen for LRH-1 inverse agonist project, cell-based, luminescence, high throughput (AID 651611; in the data active = inhibition above about 28%). As to conditions: StAR promoter luciferase reporter counterscreen, at 3.6 µM, active compounds read high.
The nature of assay [5]: VP16 transactivation reporter inhibitors, counter-screen for LRH-1 inverse agonist project, cell-based, luminescence, high throughput (AID 651615; in the data active = inhibition above about 33%). The note with it: Gal4-VP16 luciferase reporter cells, at 3.6 µM, active compounds read high.
Assay [6] concerns the target Nuclear receptor subfamily 5 group A member 2 (Homo sapiens) (UniProt O00482). In words: LRH-1 (NR5A2) inverse agonists, retest, confirmation, cell-based, luminescence (AID 651613; in the data active = inhibition above about 42%;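 also: HEK293T cells co-transfected with LRH-1 and StAR promoter luciferase reporter; 0% = vehicle wells and 100% = parental cells lacking receptor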). The note with it: cell-based LRH-1 luciferase reporter, inverse agonism; at 3.6 µM; active compounds read high. (In general: In a reporter assay the amount or activity of a reporter protein is the signal.)

For assay [7], the target named is Steroidogenic factor 1 (Homo sapiens) (UniProt Q13285). In words: SF1 (NR5A1) inverse agonists, counter-screen for LRH-1 inverse agonist project, cell-based, luminescence, high throughput (AID 651614; in the data active = inhibition above about 44%;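 also: cells cotransfected with StAR promoter reporter and SF1 expression vector; 0% = vehicle on cells with receptor and 100% = vehicle on cells lacking receptor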). As to conditions: cell-based SF1 luciferase reporter, at 3.6 µM, active compounds read high.
Chain of Steroidogenic factor 1 (Homo sapiens) (Q13285 whole entry, looked up): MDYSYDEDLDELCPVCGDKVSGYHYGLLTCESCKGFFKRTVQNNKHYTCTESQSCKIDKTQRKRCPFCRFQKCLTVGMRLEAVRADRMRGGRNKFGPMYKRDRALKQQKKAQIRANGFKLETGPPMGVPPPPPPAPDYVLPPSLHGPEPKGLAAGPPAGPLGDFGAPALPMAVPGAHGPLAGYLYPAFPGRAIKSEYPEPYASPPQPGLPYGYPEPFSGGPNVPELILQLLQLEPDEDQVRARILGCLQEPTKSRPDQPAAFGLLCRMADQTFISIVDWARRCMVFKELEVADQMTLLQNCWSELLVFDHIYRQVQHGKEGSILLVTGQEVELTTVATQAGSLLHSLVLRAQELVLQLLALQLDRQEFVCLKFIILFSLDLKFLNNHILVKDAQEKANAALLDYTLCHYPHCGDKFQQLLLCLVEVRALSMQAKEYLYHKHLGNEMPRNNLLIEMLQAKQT
The subject of assay [8] is transactivating tegument protein VP16 (Human herpesvirus 1). Nature of the assay: VP16 transactivation reporter inhibitors, counter-screen for SRC2 inhibitor project, cell-based, luminescence, single concentration (AID 652007). The note with it: cell-based VP16 transactivation luciferase reporter, at 8.9 µM, active compounds read high.
The target in assay [9] is Nuclear receptor coactivator 2 (Homo sapiens) (UniProt Q15596). In words: SRC2 coactivator transcriptional activity inhibitors, confirmation, cell-based, luminescence, HEK293, triplicate (AID 652008;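 active = mean inhibition above 46.5%, the solvent-only control mean plus 3 SD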;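 also: 0% = DMSO-treated cells and 100% = Gossypol at 36 µM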). As to conditions: HEK293 GAL4-SRC2 luciferase reporter, at 8.9 µM, active compounds read high.
Chain of Nuclear receptor coactivator 2 (Homo sapiens) (Q15596 whole entry, looked up, the tested form may be a part): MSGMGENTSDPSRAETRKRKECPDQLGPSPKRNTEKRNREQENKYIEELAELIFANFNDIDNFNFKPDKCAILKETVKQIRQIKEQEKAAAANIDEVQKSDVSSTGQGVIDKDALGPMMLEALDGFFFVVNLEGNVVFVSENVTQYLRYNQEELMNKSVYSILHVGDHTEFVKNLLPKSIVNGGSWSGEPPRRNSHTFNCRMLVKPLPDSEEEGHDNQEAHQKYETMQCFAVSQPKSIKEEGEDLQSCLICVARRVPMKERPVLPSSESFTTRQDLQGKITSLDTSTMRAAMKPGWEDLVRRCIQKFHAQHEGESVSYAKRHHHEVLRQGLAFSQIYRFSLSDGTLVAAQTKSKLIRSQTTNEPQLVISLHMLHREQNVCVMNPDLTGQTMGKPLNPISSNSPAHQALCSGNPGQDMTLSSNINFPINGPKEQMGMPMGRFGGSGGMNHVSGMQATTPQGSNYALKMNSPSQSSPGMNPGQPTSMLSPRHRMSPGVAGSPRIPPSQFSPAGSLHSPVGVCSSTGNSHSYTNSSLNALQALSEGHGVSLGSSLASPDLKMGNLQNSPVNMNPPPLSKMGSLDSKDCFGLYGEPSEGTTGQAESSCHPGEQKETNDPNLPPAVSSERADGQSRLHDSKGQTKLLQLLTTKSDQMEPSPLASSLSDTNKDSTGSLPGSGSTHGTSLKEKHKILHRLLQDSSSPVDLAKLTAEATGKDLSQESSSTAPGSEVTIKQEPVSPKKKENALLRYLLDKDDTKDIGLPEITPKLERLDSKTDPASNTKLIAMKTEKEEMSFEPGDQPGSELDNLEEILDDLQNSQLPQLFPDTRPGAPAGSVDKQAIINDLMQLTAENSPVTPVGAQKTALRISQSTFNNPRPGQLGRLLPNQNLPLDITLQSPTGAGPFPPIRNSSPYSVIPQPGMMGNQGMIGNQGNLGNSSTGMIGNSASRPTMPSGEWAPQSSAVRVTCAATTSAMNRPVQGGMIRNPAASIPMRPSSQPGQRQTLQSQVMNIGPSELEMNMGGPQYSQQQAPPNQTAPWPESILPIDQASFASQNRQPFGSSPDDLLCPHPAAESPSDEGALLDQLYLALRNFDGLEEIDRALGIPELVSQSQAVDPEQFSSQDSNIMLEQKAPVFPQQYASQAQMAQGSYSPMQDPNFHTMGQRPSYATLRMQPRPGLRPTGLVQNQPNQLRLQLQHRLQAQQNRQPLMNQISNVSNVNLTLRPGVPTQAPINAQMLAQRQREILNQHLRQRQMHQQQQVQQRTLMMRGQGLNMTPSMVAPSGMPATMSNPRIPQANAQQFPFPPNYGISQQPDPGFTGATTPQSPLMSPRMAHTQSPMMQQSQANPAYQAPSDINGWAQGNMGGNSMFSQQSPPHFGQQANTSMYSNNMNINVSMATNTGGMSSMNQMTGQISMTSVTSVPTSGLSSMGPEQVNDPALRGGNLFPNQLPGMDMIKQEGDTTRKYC

Unmarked numbers belong to inactive results. This is one part of the list. Calls of active or inactive are those of the source. Rule as the data show it, unless noted: active = inhibition above about 36%; inactive = the rest.

The results in this text go back to PubChem BioAssay.

Chain of Nuclear receptor subfamily 5 group A member 2 (Homo sapiens) (O00482 whole entry, looked up): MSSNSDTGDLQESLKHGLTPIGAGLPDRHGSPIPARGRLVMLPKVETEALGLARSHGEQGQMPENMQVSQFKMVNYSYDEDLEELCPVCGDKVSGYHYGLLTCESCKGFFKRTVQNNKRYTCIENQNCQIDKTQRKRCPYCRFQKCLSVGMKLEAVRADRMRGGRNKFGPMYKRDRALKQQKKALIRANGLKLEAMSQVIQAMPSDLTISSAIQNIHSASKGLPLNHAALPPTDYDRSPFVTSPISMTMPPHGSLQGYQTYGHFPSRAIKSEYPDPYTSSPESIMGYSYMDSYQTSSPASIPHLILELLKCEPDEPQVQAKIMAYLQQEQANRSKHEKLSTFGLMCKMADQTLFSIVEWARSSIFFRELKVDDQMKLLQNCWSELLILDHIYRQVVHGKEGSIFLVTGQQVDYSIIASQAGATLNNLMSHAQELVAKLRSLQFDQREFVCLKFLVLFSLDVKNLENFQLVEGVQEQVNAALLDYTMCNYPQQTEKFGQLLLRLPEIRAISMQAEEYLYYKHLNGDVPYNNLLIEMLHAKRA

For `CC1(C(=O)NS(=O)(=O)c2ccccc2)CCN1C(=O)C/C=C/c1ccccc1` (centres undefined), the inhibition – broadly, the relative decrease from the control value, in per cent – was -4.38% in assay [1], -3.55% in assay [2] and -0.33% in assay [3].
For `CC(C)(C)C(=O)/C(=C\c1cccc([N+](=O)[O-])c1)n1cncn1`, the inhibition in assay [4] is 84.9% (active); in [5], 85% (active).
For `CCCCC(=O)NC(c1ccc(OC)c(OC)c1)c1ccc2cccnc2c1O` (centres undefined), the inhibition in assay [1] is 13.9% (active); in assay [2] it was 17.6%; in assay [3], 25.8% (active).
The matching figures for `NC1=NC(=O)C(Cc2cccc(Cl)c2Cl)S1` (centres undefined): 0.33%, 0.21% and -2.48%.
For `CCn1cc(C(=O)NCCO)c(=O)c2cc(F)c(N3CCN(C)CC3)cc21` the same measures were 103% (active), 104% (active) and 104% (active).
The matching figures for `Cc1ccc(NC(=O)Nc2nnc(-c3ccncc3)s2)cc1`: 2.33%, 3.97% and 9.8%.
Consider `O=C(N/N=C/c1ccc([N+](=O)[O-])o1)c1ccc(O)cc1`, for which the values for the inhibition in [6] and in assay [7] were 78.3% (active) and 69% (active), respectively.
As for `CC1=C(C/C=C(\C)CCCC(C)CCCC(C)CCCC(C)C)C(=O)c2ccccc2C1=O` (centres undefined), the inhibition was 0.32% in assay [1], 0.53% in assay [2] and -1.36% in [3].
Turning to `CC(=O)NC(c1cccs1)c1cc(Br)c2cccnc2c1O` (centres undefined), the figures for the inhibition in assay [1], in assay [2] and in assay [3] were 10.7%, 16.4% and 16.1%, respectively.
Regarding `CN(C)c1ccnc2sc(C(N)=O)c(N)c12`, the inhibition in assay [8] was -0.64%.
Regarding `CC(C)(C)C(=O)Nc1c(Br)c(C2CC2)nn1-c1ccccc1`, the inhibition in assay [1] was -0.86%; in assay [2], -0.19%; in assay [3], 0.42%.
For `CC(=O)Nc1ccc(NC(=O)CSc2nnc(-c3ccco3)n2Cc2ccco2)cc1`, the inhibition in assay [6] is 58.2% (active); in assay [7] it was 59.9% (active).
As to `CCN1CCN(C(=O)N[C@@H](C(=O)N[C@@H]2C(=O)N3C(C(=O)O)=C(CSc4nnnn4C)CS[C@H]23)c2ccc(O)cc2)C(=O)C1=O`, the inhibition in assay [1] was 99.8% (active); in assay [2], 101% (active); in [3], 3.42%.
Turning to `O=C(N/N=C/c1ccc([N+](=O)[O-])s1)c1cccnc1`, the inhibition was 13.9% in assay [4] and 7.08% in [5].
On to `CCNC(=S)N(CCc1c(C)[nH]c2ccc(C)cc12)Cc1ccco1`, for which the figures for the inhibition in assay [1], in [2] and in [3] were -0.28%, -0.24% and -0.97%, respectively.
Take `CC(N)C(=O)NC(CO)C(O)C(N)C=O` (centres undefined): the figures for the inhibition in [6] and in [7] were 56.3% (active) and 55.5% (active), respectively.
Regarding `O=C1c2ccccc2C2=Nc3ccccc3SC(c3ccccc3F)C12` (centres undefined), the inhibition in [1] is 8.51%; in assay [2] it was 8.52%; in [3] it was 3.38%.
With `COc1ccc(/C=C/C(=O)O)cc1O`, the inhibition was 1.72% in assay [4] and 2.63% in [5].
As for `S=C(NCC1COc2ccccc2O1)Nc1ccc(Br)cc1` (centres undefined), the inhibition was 4.21% in assay [1], 5.21% in assay [2] and 6.67% in [3].
On to `COC(=O)c1ccc(OCC2c3cc(OC)c(OC)cc3CCN2C(=O)c2ccco2)cc1` (centres undefined), for which the inhibition is 52.8% (active) in assay [6] and 53% (active) in [7].
On to `O=C1NC(Cc2ccc(O)cc2)c2nc3cc(Cl)ccc3c(=O)n2-c2ncccc21` (centres undefined), for which the results for the inhibition in [8] and in [9] were -1.01% and -15.2%, respectively.
For `O=C(N/N=C/c1ccc(O)cc1)c1[nH]c2ccc(Br)cc2c1-c1ccccc1` the same measures were -15.2% and -7.94%.
The matching figures for `CC(C)CCn1cnc2c(sc3nc4c(cc32)CSC(C)(C)C4)c1=O`: -42.3% and -11.9%.
For `Cc1ccc(C(C)C)c(OCc2ccc(C(=O)N/N=C/c3ccc(C(=O)O)cc3)cc2)c1` the same measures were -13.2% and 41.4%.
Take `COc1ccc(NC(=O)C2(C)Cc3c(-c4cccc(NC(C)=O)c4)ccnc3O2)cc1` (centres undefined): the inhibition in assay [8] was -10.6%; in [9], 1.6%.
For `CC(C)(C)c1ccccc1NC(=O)CN1C(=O)NC2(CCCC2)C1=O` the same measures were -13.7% and -9.65%.
For `Cn1cc(S(=O)(=O)Nc2ccc3c(c2)OCCO3)cn1` the same measures were -16% and 32.5%.
With `COc1ccc(-n2c(SCC(=O)NN=Cc3c(O)ccc4ccccc34)nnc2-c2ccc(C(C)(C)C)cc2)cc1`, the inhibition in assay [8] was -13%; in [9], 30.7%.
The matching figures for `Cc1cc(N2CCOCC2)c2c(N)cc(C)c(C)c2n1`: -7.44% and -11.2%.
For `Cc1nnc(NC(=O)c2nc(S(=O)(=O)Cc3ccccc3C)ncc2Cl)s1` the same measures were 42% (active) and 49.7% (active).
For `CC(C)CC(NC(=O)c1ccco1)C(=O)Nc1ccc2c(c1)OCCO2` (centres undefined), the inhibition in [8] is 10.6%; in [9], 7.27%.
The matching figures for `COC(=O)COc1ccc(S(=O)(=O)Nc2ccc3c(c2)OCCO3)cc1C`: -11.5% and 6.48%.
The matching figures for `CSc1nnc(NC(=O)c2nc(S(=O)(=O)Cc3ccc(C)cc3)ncc2Cl)s1`: 36.7% (active) and 55.7% (active).
The matching figures for `CCc1ccc(/C=C2\SC(=S)N(CCCC(=O)N3CCN(C)CC3)C2=O)cc1`: -9.42% and 11.9%.
